# This is a sample that favours compounds with a hit; in the whole collection about 11% have one here.
# FBPA coupling cs – inhibits coupling enzyme system, counter-screen for aldolase hits | coupling enzyme system counterscreen, AmpLite Red fluorescence | activity change, negative = inhibition, % at 58.2 µM, hits read low | AID 2472 | hit rate 0.67% among 290,000; in the data active = activity change below about -30%
#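 Compounds tested against the coupling enzymes alone at 57.5 uM final; readout was AmpLite Red fluorescence (525/598 nm) after 20 min at RT.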
# Tau fibril FP – tau fibrillization inhibition (FP); Potency, µM (top dose mostly 57.7 µM), inactives show at the top dose activity, negative = inhibition, usual class: inhibitors; K18 P301L tau heparin fibrillization, Alexa594 FP, 6 h; hit rate 0.39% among 280,000; AID 1468; P10636; also: potency is read from the fitted curve at half-maximal effect; nearly all actives have a fitted effect of over 55% in size
# Target sequence (P10636 561-689 P618L limits assumed): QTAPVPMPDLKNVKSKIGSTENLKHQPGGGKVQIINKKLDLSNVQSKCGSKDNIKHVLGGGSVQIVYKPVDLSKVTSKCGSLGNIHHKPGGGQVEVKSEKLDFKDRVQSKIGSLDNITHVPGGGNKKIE
#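 Human K18 P301L fragment (15 uM unlabeled plus 0.24 uM Alexa 594-labeled) in 100 mM sodium acetate pH 7 with compound, aggregation induced by 20 uM heparin for 6 hr at 37 C. ThT (30 uM) added for 1 hr, then Alexa 594 FP read.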
# Tau fluor cs – counter-screen for tau fibril formation inhibitors. tau K18 P301L Alexa594 fluorescence, heparin fibrillization. AID 1463. Potency, µM (top dose mostly 57.7 µM), without a hit: top-dose activity change, negative = decrease. hit rate 0.93% among 280,000; also: potency is read from the fitted curve at half-maximal effect; nearly all actives have a fitted effect of over 55% in size
#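 Human tau K18 P301L (15 uM unlabeled, 0.24 uM Alexa 594-labeled) in 100 mM sodium acetate pH 7 with 20 uM heparin, 6 hr at 37 C. ThT 30 uM added, 1 hr ambient; Alexa 594 FP and total fluorescence read at 555/632 nm.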
# Sfp inh – inhibitors of Bacillus subtilis Sfp phosphopantetheinyl transferase | Potency, µM, for the others: largest response in the series, negative = inhibition, hits mostly inhibitors | hit rate 3.5% among 310,000 | Biochemical Sfp PPTase activity, qHTS;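 also: the enzyme is Sfp with the accession as filed and its product quenches rhodamine fluorescence; potency is read from the fitted curve at half-maximal effect; 0% = enzyme reaction without inhibitor and -100% = no enzyme wells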
#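 With Hepes-Na pH 7.6 buffer containing 10 mM MgCl2, Sfp (15 nM) modified BHQ-2-YbbR (12.5 uM) using rhodamine-CoA (5 uM). Two reads 30 minutes apart at 525/598 nm yielded each well's rate.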
# G9a block – blocks human histone lysine methyltransferase G9a | Q96KQ7 | G9a H3K9 monomethylation, AlphaScreen, 2 h | Potency, µM (top dose mostly 102 µM), inactives show top-dose activity, negative = inhibition, actives largely listed as inhibitors | hit rate 8.8% among 350,000 | AID 504332; also: potency is read from the fitted curve at half-maximal effect; nearly all actives have a fitted effect of over 75% in size
# Target sequence (Q96KQ7 913-1193 limits assumed): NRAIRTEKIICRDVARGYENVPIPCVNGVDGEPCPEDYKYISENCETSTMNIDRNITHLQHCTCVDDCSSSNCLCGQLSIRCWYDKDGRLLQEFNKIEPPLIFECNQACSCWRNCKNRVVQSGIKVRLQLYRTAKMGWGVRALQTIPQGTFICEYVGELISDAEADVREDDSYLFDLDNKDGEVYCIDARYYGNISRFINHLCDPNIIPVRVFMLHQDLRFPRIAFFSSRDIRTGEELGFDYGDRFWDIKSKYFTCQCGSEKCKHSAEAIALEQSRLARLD
#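 G9a (20 nM) was preincubated 15 min with compound, then reacted 2 h at room temperature with 500 nM biotin-H3K9 peptide and 20 µM SAM. Monomethyl-H3K9 detected by AlphaScreen using anti-H3K9me1 antibody.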
# Tau fibril ThT – inhibitors of human tau fibril formation, thioflavin T binding. hit rate 2.1% among 270,000. Potency, µM (highest dose often 57.4 µM), for inactives: at the highest dose activity, negative = inhibition, hits mostly inhibitors. AID 1460. recombinant tau K18 P301L (four-repeat tau fragment), heparin-induced fibrillization, ThT fluorescence. P10636; also: potency is read from the fitted curve at half-maximal effect; nearly all actives have a fitted effect of over 55% in size
#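 Heparin-induced fibrillization of the P301L-mutant K18 repeat-domain fragment of human tau was followed by ThT binding in quantitative high-throughput format.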
# * marks the source's active call; other numbers are inactive results; ? = inconclusive; nt = no result shown; ! = repeats disagree; [ ] = remark or other dose. Unless noted, calls follow the shape of the dose curve; as a rule, active = well fitted curve in the direction sought with a large enough effect; inconclusive = small, poorly fitted or top-dose-only effect, or another doubt; inactive = no such curve, though single readings can be large; an effect the other way counts as inactive or inconclusive. Unless noted, % is scaled to controls: 0 for no effect and ±100 for the full control effect.
SMILES,FBPA coupling cs,Tau fibril FP,Tau fluor cs,Sfp inh,G9a block,Tau fibril ThT
Cc1cc(/C=C2\SC(=S)NC2=O)c(C)n1C1CC1,3.9,4.9%,-28.0%,-29.4%,?,12.6µM*
Cc1nc2ccccc2c(=O)n1Cc1ccco1,3.5,-1.0%,-5.6%,8.3%,8.1%,-1.7%
O=C(CCC(=O)Nc1ccccc1)NNS(=O)(=O)c1ccc(Cl)cc1,nt,nt,nt,56.2µM*,6.31µM*,nt
COc1cc([N+](=O)[O-])ccc1Nc1nc(C)cc(C)n1,-1.8,-0.6%,3.0%,26.2%,17.4%[12.7 µM],-5.2%
O=C1C2C3C=CC(C3=C(c3ccccc3)c3ccccc3)C2C(=O)N1CCO (stereo not drawn),-0.8,8.2%,-10.3%,4.6%,-25.7%[59 µM],?
Cc1ccc(CN2CCc3c(OCC(=O)Nc4cc(C)ccc4C)cccc3C2=O)cc1,-0.6,-2.3%,-7.8%,0.2%,-0.7%[59 µM],?
COc1ccc(NS(=O)(=O)c2cccc(C(=O)NC3CCC(O)CC3)c2)cc1 (stereo not drawn),-0.6,nt,nt,5.0%,24.0%,nt
CC1(C)CC(c2nc(-c3ccc([N+](=O)[O-])cc3)cs2)CCO1 (stereo not drawn),0.0,2.6%,-15.0%,?,50.1µM*,-8.3%
Cc1nccc(-c2cccc(N/N=C(\C#N)C(=O)c3ccccc3)c2)n1,5.4,2.7%,?,2.5%,?,8.91µM*
COc1ccc(OC)c(CN2CCN(C(=O)c3ccco3)CC2)c1,1.0,nt,nt,-29.2%,17.8µM*,nt
COc1ccc(S(=O)(=O)Cc2ccc(C(=O)N3CCN(Cc4ccccc4)CC3)o2)cc1,8.4,0.8%,2.6%,7.5%,35.5µM*,-6.1%
CCOC(=O)CSc1nc2c(c(-c3ccc(C)o3)c1C#N)CCCC2,-19.8,-8.4%,-13.6%,14.1µM*,?,-15.8%
CCCCC(=O)Nc1ccc(C(=O)NNC(=O)CCCOc2ccc(Cl)cc2Cl)cc1,-3.7,-17.2%,-3.8%,3.3%,50.1µM*,-10.6%
CCOc1ccc(NC(=O)CSC2=Nc3ccccc3C3=NC(Cc4ccccc4)C(=O)N23)cc1 (stereo not drawn),nt,-7.2%,-28.4%,nt,3.5%[59 µM],-14.5%
CCOC(=O)c1ccc(NC(=O)CSc2nncn2-c2cccnc2)cc1,-0.6,nt,nt,-4.9%,9.2%,nt
COc1ccc(-c2[nH]c3ccccc3c2SCCNC(=O)c2cc(OC)c(OC)c(OC)c2)cc1,nt,12.9%,7.08µM*[quencher],nt,?,?
Clc1ccccc1-c1nccc(NCCN2CCOCC2)n1,1.5,nt,nt,13.3%,-5.0%[0.501 µM],nt
O=C(Nc1ccc(Cl)c(S(=O)(=O)N2CCCCC2)c1)c1ccncc1,nt,nt,nt,nt,56.2µM*,nt
CC(C)c1ccc(S(=O)(=O)c2ccc(NN)cc2)cc1,-2.6,3.6%,?,2.1%,10µM*,?
Cc1ccc(CSc2nnc3c(n2)OC2(Nc4ccccc4-3)C(=O)Nc3ccc(F)cc32)cc1 (stereo not drawn),-13.4,?,?,-15.7%,3.8%[12.7 µM],28.2µM*
CCN(Cc1ccccc1)S(=O)(=O)c1ccc(F)c(C(=O)Nc2cc(C(F)(F)F)ccc2Cl)c1,nt,-13.2%,-16.6%,nt,27.5%[59 µM],-1.8%
Cc1nc(NC(=O)CSc2cc(C)c3ccccc3n2)c(Cl)cc1Cl,-1.0,3.2%,5.3%,?,44.7µM*,8.4%
Cc1ccccc1Cn1nnc2c(=O)[nH]c(C3CCCN(C(=O)c4ccc(F)cc4)C3)nc21 (stereo not drawn),nt,1.4%,-3.0%,nt,21.2%[59 µM],-0.5%
CCOc1ccc2[nH]c(=S)[nH]c2c1,1.5,8.7%,-5.5%,-7.2%,?,-6.0%
COc1ccc(N(C)S(=O)(=O)c2cccc(C(=O)NC3=NCCS3)c2)cc1,-2.9,0.1%,-27.0%,5.9%,70.8µM*,-5.7%
SMILES,FBPA coupling cs,Tau fibril FP,Tau fluor cs,Sfp inh,G9a block,Tau fibril ThT
COc1cc(C(=O)CC2(O)C(=O)N(Cc3ccccc3Cl)c3ccccc32)cc(OC)c1OC (stereo not drawn),nt,-4.5%,?,nt,-13.4%[59 µM],?
O=C(CNC(=O)c1ccccc1F)OCc1cc(=O)n2nc(C3CC3)sc2n1,nt,2.6%,2.8%,nt,41.3%[59 µM],-15.1%
Cc1[nH]c2ccccc2c1C(=O)C(C)OC(=O)c1ccccc1NCCO (stereo not drawn),nt,nt,nt,nt,44.7µM*,nt
CCCCCCNC(=O)CC(NS(=O)(=O)c1ccc(NC(C)=O)cc1)C(C)C (stereo not drawn),6.7,-9.1%,-2.2%,8.9%,39.8µM*,1.8%
O=C(NC1CCCCC1)C(Cc1ccccc1)NS(=O)(=O)c1cccs1 (stereo not drawn),3.4,-8.0%,-12.7%,6.8%,-1.5%,-8.8%
Cc1[nH]nc2c1C(c1ccc(F)cc1)C(C#N)=C(N)O2 (stereo not drawn),4.8,-1.0%,-2.0%,12.8%,-2.0%[59 µM],1.5%
Cc1ccc(S(=O)(=O)NCCc2sc3nc(-c4ccccc4)nn3c2C)cc1C,nt,-12.7%,-21.9%,nt,12.1%[59 µM],-8.6%
COC(=O)c1c(NC(=O)CCCOc2ccc(C)cc2)sc2c1CCCC2,nt,-10.1%,-27.5%,nt,14.1µM*,?
Cc1cc(N)c2ccccc2[n+]1CCCCCCCCCCCCCC[n+]1c(C)cc(N)c2ccccc21,nt,2.4%,1.5%,nt,0.398µM*,?
Cc1ccccc1N(C(=O)CNC(=O)c1ccco1)C(C(=O)NC1CCCCC1)c1cccnc1 (stereo not drawn),2.2,nt,nt,22.3%,4.6%[59 µM],nt
COc1ccc(N2CCN(C(=O)NCc3ccc(C)cc3)CC2)cc1,-1.2,nt,nt,18.1%,39.8µM*,nt
C=CCN1C(=Nc2cccnc2)SCC1(O)c1ccc(C)cc1 (stereo not drawn),-1.0,-3.1%,-9.9%,-18.9%,44.7µM*,-8.4%
COc1ccccc1-c1cc2nc(C)c(CCC(=O)NCc3ccco3)c(C)n2n1,-0.6,-10.2%,-6.6%,10.4%,50.1µM*,-13.8%
COc1ccc(S(=O)(=O)N2CCCN(CC(=O)Nc3ccc(OC)cc3OC)CC2)cc1,nt,-4.7%,-22.8%,nt,4.7%[59 µM],-16.8%
COC(=O)C1=C(C(=O)OC)SC(=C2C(=S)C(C)(C)N(C(=O)C3CC3)c3ccccc32)S1,-4.5,?,?,-12.1%,1.58µM*,2.51µM*
Cc1cc(C)cc(N2C(=O)CS(=O)(=O)C23C(=O)N(Cc2ccc(F)cc2)c2ccc(C)cc23)c1 (stereo not drawn),nt,-6.2%,-2.9%,nt,-34.0%[59 µM],-0.4%
O=C(c1ccncc1)N1CCN(S(=O)(=O)c2ccccc2Br)CC1,nt,nt,nt,nt,-3.0%[59 µM],nt
Cc1cc(C)n(-c2nc(C)c(C)c(=O)n2CC(=O)Nc2ccc([N+](=O)[O-])cc2)n1,nt,?,-26.5%,nt,?,-23.4%
CCCCC/C=C\C/C=C\C/C=C\CCCCCCC(=O)NCCc1ccc(O)c(O)c1,0.3,4.6%,-17.5%,6.5%,nt,-8.3%
COn1c2c(c3c4nonc4ccc31)CCCC2,-42.9*,?,?,-27.4%,10µM*,14.1µM*
COc1ccc(C(=O)CN2C(=O)NC3(CCCc4ccccc43)C2=O)c(OC)c1 (stereo not drawn),nt,nt,nt,8.6%,10.2%,nt
